Rows were chosen to be rich in hits. Some 1.2% of all compounds tested hit in one or more screens of this group.
VLA-4 inh: inhibition in a human VLA-4 binding assay. 330,000 compounds, 0.2% hits. VLA-4 expressing cells, ligand binding flow cytometry. inhibition, % (about 7 µM as worked out from the volumes in the protocol). P13612. AID 2557; in the data active means inhibition above about 50%
CR mimetic SO: yeast age-related superoxide inhibition as caloric restriction mimetic; AID 2690; S. cerevisiae aged cells, superoxide DHE fluorescence; hits give low values; superoxide response (% of plate mean), % at 10 µM; 330,000 compounds, 0.18% hits;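 active means superoxide response under a set limit, about three screen SD below normal, cut at about 65% in these data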;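 further: yeast aged for seven days with compound at 30 °C before DHE staining; 100% = average MFI of all compound-treated wells on the plate with controls excluded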
ABCB6 inh 2: human ABCB6 transporter inhibition; Q9NP58; fluorescence ratio to DMSO, % at 10 µM; 360,000 compounds, 0.19% hits; K562-ABCB6 porphyrin accumulation, flow cytometry, 1 h; hits give low values; AID 602162;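 active means fluorescence ratio to DMSO below 75%, the collection mean minus 3 SD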;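 further: signal is porphyrin accumulated inside mitochondria; 100% equals median channel fluorescence of DMSO control wells; lower ratio means ABCB6 inhibition with less porphyrin fluorescence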
Target sequence (Q9NP58 whole entry, looked up): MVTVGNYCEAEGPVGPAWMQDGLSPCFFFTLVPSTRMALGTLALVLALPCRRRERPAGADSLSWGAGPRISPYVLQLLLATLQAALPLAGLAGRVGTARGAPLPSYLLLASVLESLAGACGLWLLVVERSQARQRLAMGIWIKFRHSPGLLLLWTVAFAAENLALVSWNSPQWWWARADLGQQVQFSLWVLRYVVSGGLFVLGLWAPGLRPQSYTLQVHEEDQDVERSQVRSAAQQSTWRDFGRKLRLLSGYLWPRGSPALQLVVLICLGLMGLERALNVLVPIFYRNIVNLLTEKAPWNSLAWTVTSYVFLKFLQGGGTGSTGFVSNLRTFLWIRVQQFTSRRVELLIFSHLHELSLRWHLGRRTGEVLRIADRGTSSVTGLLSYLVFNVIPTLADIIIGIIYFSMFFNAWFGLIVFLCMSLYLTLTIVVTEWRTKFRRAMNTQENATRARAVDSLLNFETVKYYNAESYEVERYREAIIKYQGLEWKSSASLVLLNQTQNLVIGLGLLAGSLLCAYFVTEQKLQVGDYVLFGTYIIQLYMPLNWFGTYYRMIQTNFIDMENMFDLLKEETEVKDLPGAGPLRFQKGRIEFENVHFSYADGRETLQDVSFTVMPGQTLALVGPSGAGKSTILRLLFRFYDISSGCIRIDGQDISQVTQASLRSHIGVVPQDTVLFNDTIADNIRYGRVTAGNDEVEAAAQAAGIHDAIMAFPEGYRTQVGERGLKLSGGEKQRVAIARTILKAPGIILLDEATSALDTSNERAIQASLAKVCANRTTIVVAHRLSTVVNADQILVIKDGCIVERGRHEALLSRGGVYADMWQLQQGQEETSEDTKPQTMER
SKN-1 inh: C. elegans SKN-1 inhibition; AID 624304; 360,000 compounds, 0.49% hits; C. elegans VP596 Pgst-4::GFP/RFP ratio, acrylamide-induced, 24 h; inhibition, % at 21.8 µM;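 active means interference check ratio from 0.5 to 1.5 plus GFP to RFP signal ratio inhibition reaching or exceeding a fixed threshold, cut at about 30% in these data, passing the limit was not always enough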
Platelet DG rel: modulates dense granule release in human platelets | human platelet-rich plasma, SFLLRN dense granule ATP release, luminescence | inhibition, %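 (compounds screened at 7.5 µM in platelet-rich plasma)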 | AID 1663 | 300,000 compounds, 0.22% hits;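 active means mean replicate score, as percent of positive control, at or above 50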
ABCB6 blocker 1: human ABCB6 transporter inhibition | shares compounds with ABCB6 inh 2 | K562-ABCB6 porphyrin accumulation, flow cytometry, 1 h; hits give low values | ratio response (% of DMSO), % at 10 µM | 700 tested, under 10 active;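 active means repeat-averaged ratio response below 75% of DMSO, the collection mean minus 3 SD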;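 further: median porphyrin fluorescence at 575 nm with 488 nm excitation from mitochondria; lower ratio means less porphyrin signal so ABCB6 inhibition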
K562 vector FC: effect in K562 cells lacking ABCB6, counter-screen | shares compounds with ABCB6 inh 2 | K562 empty-vector cells, flow cytometry fluorescence, 1 h | percent response (fluorescence), % at 100 µM | 25 tested, under 10 active | AID 624484;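 active means compounds whose half-maximal effective concentration is below 100 µM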
Starred values were filed as active, the others as inactive; / = no result shown.

SMILES	VLA-4 inh	CR mimetic SO	ABCB6 inh 2	SKN-1 inh	Platelet DG rel	ABCB6 blocker 1	others
COc1ccccc1-c1noc(-c2cccs2)n1	5	119	96	19	0	/
CCc1ccccc1NC(=O)CCCSc1nc2ccccc2s1	15	103	72*	0	-7	103
CC(C)CCNC(=O)CCc1nnc2ccc(N3CCC(C)CC3)nn12	4	105	97	19	14	100
CCOC(=O)c1ccc(S(=O)(=O)N2CCC(C(=O)OCC)CC2)cc1	2	91	60*	19	1	103
Cc1ccc(NC(=O)c2nc(S(=O)(=O)Cc3ccccc3)ncc2Cl)cc1	14	137	35*	-3	23	85
CCN(CC)S(=O)(=O)c1cccc(-c2nnc(SCC(=O)NCCC3=CCCCC3)n2N)c1	0	105	71*	-7	-2	100
OCC1CSC(=S)N1Cc1ccccc1 (stereo unspecified)	/	/	99	-8	/	/
OCCOCCn1c(CCNc2nc(-c3ccc(F)cc3)cs2)nc2cc(C(F)(F)F)ccc21	-10	108	73*	6	-1	100
Cc1c(C(=O)Nc2ccc(OC(F)(F)F)cc2)sc2nc3n(c(=O)c12)CCC3	2	115	66*	-5	0	98
CC(C)(C)CN1CCC(Oc2cccc(C(=O)N3CCNC(=O)C3(C)C)c2)CC1	-8	108	14*	-6	-15	102
COc1ccc(-c2cnc(N)nc2-c2ccc(OC)cc2O)cc1	-14	98	73*	-13	11	98
CCOc1ccc(C(=O)CCC(=O)Nc2cc(C)ccn2)cc1	-8	107	74*	0	7	104
c1csc(-c2nc3ccccc3[nH]2)c1	2	103	97	15	/	/
CCc1nc(SCC(=O)N2CCN(C(=O)c3ccco3)CC2)c2c3c(sc2n1)CCCC3	3	114	28*	-11	-4	98
CCOC(=O)c1c(NC(=O)COC(=O)c2nc(Cl)ccc2Cl)sc(C(=O)N(C)C)c1C	-2	83	105	4	-18	/
Fc1cccc(Cc2c(-c3ccco3)nc3c4ccccc4ccn23)c1	/	/	96	23	/	/
O=C(CC(c1ccc(F)cc1)c1ccco1)N1CCOCC1 (stereo unspecified)	0	95	72*	10	0	101
Cc1ccc(-c2csc(NC(=O)c3ccc(C)o3)n2)cc1	-22	95	98	12	17	/
CCOC(=O)N1CCN(S(=O)(=O)c2ccc(F)c(C(=O)Nc3cccc(C)c3C)c2)CC1	7	90	72*	-5	-1	99
Cc1nc2c(C(=O)N3CCCC3)cnn2c(C)c1Cc1c(F)cccc1Cl	-7	95	95	17	1	97
O=C1CC(c2ccco2)CC(O)=C1C=NCCN1CCNCC1 (stereo unspecified)	11	103	100	-6	0	/
CC1(C(=O)NS(=O)(=O)C2CC2)CCCN(C(=O)c2cccnc2Oc2ccccc2)C1 (stereo unspecified)	/	/	101	-15	/	/
COc1cc2c(c(O)c1OC)-c1c(cc(OC)c(OC)c1OC)C[C@@H](C)[C@@H](C)C2	-1	103	95	12	0	/
CC(C)[C@H](NC(=O)[C@@H]1Cc2c([nH]c3ccccc23)C2c3ccccc3C(=O)N21)C(=O)N1CCC[C@H]1C(=O)O (stereo partly specified)	/	/	101	14	/	/
Cc1nn(C(C)(C)C)c(OC(=O)c2cccs2)c1S(=O)(=O)c1ccccc1	-2	93	74*	-8	1	101
SMILES	VLA-4 inh	CR mimetic SO	ABCB6 inh 2	SKN-1 inh	Platelet DG rel	ABCB6 blocker 1	others
CC1=CC(=C2C(=O)c3ccccc3C2=O)C=C(C)N1Cc1ccco1	13	117	66*	15	-8	103
CCCc1nnc(NC(=O)c2nc(S(=O)(=O)Cc3cccc(C)c3)ncc2Cl)s1	18	87	101	-8	-15	/	K562 vector FC=250
Cc1nnc(NC(=O)c2nc(S(=O)(=O)Cc3ccccc3)ncc2Cl)s1	-18	87	113	-9	-19	/	K562 vector FC=214
O=S1(=O)CC(N2CC=CC2)CN1Cc1cn(Cc2ccc(Cl)cc2)nn1 (stereo unspecified)	/	/	102	2	/	/
COc1ccc(-c2c(C#N)c(N)nc3c2CCC3)cc1	1	112	95	4	-9	/
O=c1cc(CSc2nnnn2-c2ccccc2)nc2nc[nH]n12	28	99	64*	-6	4	98
COc1cc(OC)nc(Nc2nc(CN)cs2)n1	/	/	100	8	/	/
COc1ccc(C#Cc2ccc3c(c2)O[C@@H](CN(C)C(=O)Nc2cccc(OC)c2)[C@H](C)CN([C@@H](C)CO)S3(=O)=O)cc1	/	/	99	11	/	/
O=S(=O)(NCc1ccccc1)NCc1ccccc1F	-5	108	96	-4	1	/
O=C(Nc1ccc(Oc2ccccc2)cc1)c1ccc2nc([C@@H]3O[C@H](CO)[C@H](O)[C@H](O)[C@H]3O)[nH]c2c1	/	/	104	6	/	/
O=C(Nc1ccc(Br)cc1)c1cccnc1N1CCCCC1	3	77	73*	-3	17	100
CCn1c(SCC(=O)c2ccccc2)nnc1-c1cccnc1	9	87	71*	2	4	101
Cc1ccc(S(=O)(=O)N2CCN(Cc3ccccc3)CC2)cc1	7	98	8.0*	3	3	92
CCOC(=O)N1CCN(C(=O)C[C@@H]2C[C@@]3(C(=O)OC)CCCCC=C3N(Cc3cccc4ccccc34)C2=O)CC1	/	/	99	7	/	/
CO[C@@H]1CN(C)C(=O)c2ccc(NC(=O)c3ccccc3F)cc2OC[C@@H](C)N(CC2CCOCC2)C[C@@H]1C	/	/	/	-14	/	/
CCn1c(SCC#N)nc2c(c1=O)C1(CCCC1)Cc1ccccc1-2	-2	93	71*	2	-1	101
O=C(Nc1ccc(F)cc1)c1nc(S(=O)(=O)Cc2ccccc2)ncc1Cl	24	122	46*	-2	32	93
NC(=O)CSc1nnc(Cn2c(=O)sc3ccccc32)n1-c1cccc(Cl)c1	3	107	66*	-21	-2	99
N#CC1=C(Nc2ccccc2Cl)SC2(CCCC2)NC1=O	/	/	94	8	/	/
Cc1cccc(C(C)C)c1NC(=O)COC(=O)CCC(=O)N(CC(C)C)c1c(N)n(CC(C)C)c(=O)[nH]c1=O	/	/	97	3	/	99
CC1(C(=O)NS(=O)(=O)c2ccccc2)CCN1C(=O)C1(c2ccc(Cl)cc2)CC1 (stereo unspecified)	/	/	71*	19	/	102
COCCNC(=O)C1CCCN(Cc2ccccc2F)CC1 (stereo unspecified)	/	/	99	-3	/	/
CC(C)C[C@H]1COc2cc(N3CCC[C@H]3CO)ccc2S(=O)(=O)N1	/	/	93	23	/	/
Cc1ccccc1CS(=O)(=O)c1ncc(Cl)c(C(=O)Nc2ccc(F)cc2)n1	14	110	36*	-5	14	/	K562 vector FC=299

Screening results from PubChem.
